Assay [1] can be described thus: antimalarial activity against Dd2 strain (AID 2302;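 active = growth inhibition above 50% at the single 2 µM test dose, taken to imply half-maximal potency below 2 µM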;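 note: 0% = DMSO untreated growth and 100% = chloroquine plus artemisinin killed control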). As to conditions: P. falciparum Dd2 in RBCs, LDH growth readout, 72 h; at 2 µM; active compounds read high.
Assay [2] in a line: human hepatoma cell viability loss – ATP luminescence, cytotoxicity control for P. falciparum antimalarial project, primary screen (AID 2303;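 active = inhibition above 50%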;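 note: 0% = DMSO wells and 100% = digitonin-killed cells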). The conditions noted are these: HepG2 viability, 24-48 h, at 10 µM, active compounds read high.
Assay [3] has as its target L-lactate dehydrogenase (Plasmodium falciparum (isolate CDC / Honduras)) (UniProt Q27743). The assay can be described thus: PfLDH activity inhibition – cell lysate, 3D7 strain, counter-screen for P. falciparum growth inhibition project (AID 2304).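 Note: 0% = vehicle and 100% = reference inhibitor.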 The conditions noted are these: P. falciparum 3D7 crude extract, LDH APAD/NBT absorbance; at 2 µM; active compounds read high. In general terms: A counterscreen serves to expose hits that act by an unwanted route or on another target.

Assay [4] in a line: inhibition of 3D7 malaria parasite growth – strain 3D7 (AID 2306).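 Note: 0% = DMSO wells and 100% = chloroquine plus artemisinin control wells.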 As to conditions: P. falciparum 3D7 erythrocytic growth, LDH absorbance, 72 h; at 2 µM; active compounds read high.
Assay [5] addresses Calcium-dependent protein kinase 1 (Plasmodium falciparum (isolate 3D7)) (UniProt P62344). The assay can be described thus: PfCDPK1 kinase inhibitors, biochemical, TCAMS library (AID 1159585; cut-off not given, nearly all actives have IC50 up to about 0.98 µM;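 note: inhibitors leave more ATP so luminescence rises with inhibition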). As to conditions: recombinant PfCDPK1, Kinase-Glo ATP depletion luminescence. A general note: Kinase-Glo reads ATP consumption through a luciferase reaction.
Assay [6] addresses Plasmodium falciparum protein kinase 6 (PK6, PF3D7_1337100) (UniProt Q8IDW1). Nature of the assay: PfPK6 kinase inhibitors, biochemical, TCAMS library (AID 1159586). As to conditions: recombinant PfPK6, Kinase-Glo ATP depletion luminescence.
In assay [7] the target is Protein kinase 7 (PK7), Plasmodium falciparum 3D7 (PF3D7_0213400) (UniProt Q7YTF7). The assay can be described thus: inhibition of Plasmodium PK7 catalytic activity – biochemical, TCAMS antimalarial set, Kinase-Glo luminescence (AID 1159587). The conditions noted are these: recombinant PfPK7, Kinase-Glo ATP depletion luminescence.
Chain of Protein kinase 7 (PK7), Plasmodium falciparum 3D7 (PF3D7_0213400) (Q7YTF7 1-343): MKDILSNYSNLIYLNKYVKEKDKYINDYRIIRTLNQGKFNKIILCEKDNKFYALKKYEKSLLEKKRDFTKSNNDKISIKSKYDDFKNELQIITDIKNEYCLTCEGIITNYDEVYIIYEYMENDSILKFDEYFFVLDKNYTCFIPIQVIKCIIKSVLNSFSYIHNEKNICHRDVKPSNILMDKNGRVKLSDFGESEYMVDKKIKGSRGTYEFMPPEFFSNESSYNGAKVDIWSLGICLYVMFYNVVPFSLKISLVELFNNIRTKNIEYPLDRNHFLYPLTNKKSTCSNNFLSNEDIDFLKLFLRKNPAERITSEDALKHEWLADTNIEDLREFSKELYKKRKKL
Assay [8] has as its target Calcium-dependent protein kinase 4 (Plasmodium falciparum (isolate 3D7)) (UniProt Q8IBS5). Nature of the assay: PfCDPK4 kinase inhibitors, biochemical, TCAMS library (AID 1159588; cut-off not given, nearly all actives have IC50 up to about 0.91 µM). The conditions noted are these: recombinant PfCDPK4, Kinase-Glo ATP depletion luminescence.

Results on 18 compounds are retold here after PubChem BioAssay.

Values without a mark were called inactive. For part of these data: Measured potencies and affinities stand elsewhere. Activity calls are given as the source filed them. Unless noted, the rule behind the calls is not given here.

Chain of Calcium-dependent protein kinase 1 (Plasmodium falciparum (isolate 3D7)) (P62344 whole entry, looked up): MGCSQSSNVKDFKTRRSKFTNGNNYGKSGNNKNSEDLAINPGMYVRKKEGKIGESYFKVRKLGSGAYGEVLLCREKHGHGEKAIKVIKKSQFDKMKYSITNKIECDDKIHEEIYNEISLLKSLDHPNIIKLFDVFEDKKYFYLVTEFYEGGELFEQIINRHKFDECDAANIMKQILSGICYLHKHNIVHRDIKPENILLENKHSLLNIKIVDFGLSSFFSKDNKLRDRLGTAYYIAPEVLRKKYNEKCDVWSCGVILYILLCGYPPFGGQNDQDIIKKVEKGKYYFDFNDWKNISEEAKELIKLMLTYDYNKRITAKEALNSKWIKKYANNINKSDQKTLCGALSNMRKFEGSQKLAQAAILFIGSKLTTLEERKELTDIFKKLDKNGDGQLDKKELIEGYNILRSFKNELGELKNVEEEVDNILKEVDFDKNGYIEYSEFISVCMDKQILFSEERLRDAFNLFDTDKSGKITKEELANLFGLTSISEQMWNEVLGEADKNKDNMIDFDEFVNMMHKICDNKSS
Chain of Calcium-dependent protein kinase 4 (Plasmodium falciparum (isolate 3D7)) (Q8IBS5 whole entry, looked up): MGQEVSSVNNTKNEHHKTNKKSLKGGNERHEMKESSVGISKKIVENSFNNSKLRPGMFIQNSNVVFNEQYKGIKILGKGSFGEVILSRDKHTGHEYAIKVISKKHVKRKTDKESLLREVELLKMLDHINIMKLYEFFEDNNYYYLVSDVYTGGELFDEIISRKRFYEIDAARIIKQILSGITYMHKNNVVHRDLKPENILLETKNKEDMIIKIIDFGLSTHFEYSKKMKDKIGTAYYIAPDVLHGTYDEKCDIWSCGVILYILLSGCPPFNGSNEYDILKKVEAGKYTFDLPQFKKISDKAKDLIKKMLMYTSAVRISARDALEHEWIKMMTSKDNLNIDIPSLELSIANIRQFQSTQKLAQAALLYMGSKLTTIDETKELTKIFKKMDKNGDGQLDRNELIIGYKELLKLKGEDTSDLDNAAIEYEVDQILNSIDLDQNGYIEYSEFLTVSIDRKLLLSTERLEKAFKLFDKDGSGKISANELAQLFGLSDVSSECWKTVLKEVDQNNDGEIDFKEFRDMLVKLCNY
Chain of L-lactate dehydrogenase (Plasmodium falciparum (isolate CDC / Honduras)) (Q27743 whole entry, looked up): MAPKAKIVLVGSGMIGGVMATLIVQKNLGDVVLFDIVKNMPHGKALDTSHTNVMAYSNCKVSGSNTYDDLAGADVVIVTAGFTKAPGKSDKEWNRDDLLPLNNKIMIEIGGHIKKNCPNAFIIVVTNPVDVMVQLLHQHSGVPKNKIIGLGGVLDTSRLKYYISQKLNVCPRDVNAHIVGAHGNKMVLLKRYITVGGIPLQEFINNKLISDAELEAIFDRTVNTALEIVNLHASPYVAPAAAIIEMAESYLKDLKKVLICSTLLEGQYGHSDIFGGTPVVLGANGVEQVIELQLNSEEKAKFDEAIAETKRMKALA
Chain of Plasmodium falciparum protein kinase 6 (PK6, PF3D7_1337100) (Q8IDW1 1-305): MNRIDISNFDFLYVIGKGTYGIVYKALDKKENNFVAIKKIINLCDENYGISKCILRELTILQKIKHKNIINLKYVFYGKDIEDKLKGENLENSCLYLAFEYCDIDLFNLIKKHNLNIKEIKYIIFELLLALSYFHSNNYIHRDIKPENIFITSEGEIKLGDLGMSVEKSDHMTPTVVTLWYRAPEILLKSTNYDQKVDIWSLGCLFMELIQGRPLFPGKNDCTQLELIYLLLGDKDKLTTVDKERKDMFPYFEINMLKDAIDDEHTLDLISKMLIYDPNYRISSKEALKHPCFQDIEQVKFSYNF

Regarding `COc1cc2c(c(Cl)c1OC)CCN(C(=O)C(F)(F)F)CC2c1ccccc1` (centres undefined), the growth inhibition in assay [1] and in assay [4] was 101% (active) in each case. Moreover, the inhibition (as a rule, the change of the read-out against control, counted positive when it falls) was 7% in assay [2] and 8% in assay [3]. For the same compound, the outcome in assay [5], in assay [6], in assay [7] and in assay [8] was inactive.
`O=C(Nc1ccc(F)cc1)c1ccc(C(=O)NC2CCN(CC3CCCCC3)CC2)cc1`: the values for the growth inhibition in assay [1] and in assay [4] were 0% and 99% (active), respectively. The inhibition in assay [2] is 34%; in assay [3] it was -7%. Besides, the result in assay [5], in assay [6], in assay [7] and in assay [8] was inactive.
For the compound `CNC(=O)c1ccc2nc(-c3ccc(-c4ccccc4)cc3)n(CC3CCN(CC4CCCC4)CC3)c2c1`, the growth inhibition in assay [1] is 36%; in assay [4] it was 84% (active). Moreover, the inhibition in assay [2] was 13%; in assay [3], -6%. Moreover, the result in assay [5], in assay [6], in assay [7] and in assay [8] was inactive.
As to `CCc1c[nH]c2c(N3CCCC3=O)cc(C(=O)N[C@@H](Cc3ccccc3)[C@H](O)CNC(C)(C)c3cccc(C(F)(F)F)c3)cc12`, the growth inhibition in assay [1] was 99% (active); in assay [4], 98% (active). Further, the inhibition was 10% in assay [2] and 1% in assay [3]. The result in assay [5], in assay [6], in assay [7] and in assay [8] was inactive.
As for `Clc1ccc(CNc2nc(NCCc3cnc[nH]3)nc(N3CCCC4CCCCC43)n2)cc1` (centres undefined), the growth inhibition in assay [1] is 100% (active); in assay [4], 101% (active). Moreover, the inhibition is 10% in assay [2] and 4% in assay [3]. Also, the result in assay [5], in assay [6], in assay [7] and in assay [8] was inactive.
As to `COc1ccc(C2CC(=O)C3=C(C2)NC(C)=C(C(=O)OC2CCCC2)C3c2ccc(O)cc2)cc1OC` (centres undefined), the results for the growth inhibition in assay [1] and in assay [4] were 92% (active) and 97% (active), respectively. Further, the figures for the inhibition in assay [2] and in assay [3] were -9% and -7%, respectively. Also, the result in assay [5], in assay [6], in assay [7] and in assay [8] was inactive.
Take `CCn1c(=O)c(C(=O)Nc2cc(Cl)c(OC)cc2OC)nc2ccccc21`: the growth inhibition in assay [1] was 84% (active); in assay [4], 86% (active). Also, the results for the inhibition in assay [2] and in assay [3] were 19% and 6%, respectively. In addition, the result in assay [5], in assay [6], in assay [7] and in assay [8] was inactive.
For `c1cncc(Oc2ccc(Nc3ccnc4cc(-c5cccc(CN6CCCCC6)c5)ccc34)cc2)c1`, the growth inhibition was 100% (active) in assay [1] and 101% (active) in assay [4]. For the same compound, the results for the inhibition in assay [2] and in assay [3] were 33% and 4%, respectively. Besides, the outcome in assay [5], in assay [6], in assay [7] and in assay [8] was inactive.
With `Cc1cccc(-c2nc(Nc3ccncc3)c3ccc([N+](=O)[O-])cc3n2)n1`, the growth inhibition in assay [1] was 13%; in assay [4], 87% (active). Also, the inhibition in assay [2] was -9%; in assay [3] it was -1%. Further, the outcome in assay [5], in assay [6], in assay [7] and in assay [8] was inactive.
Turning to `CCc1ccc(C2=Nn3c(nnc3-c3cccs3)SC2)cc1`, the growth inhibition in assay [1] was 20%; in assay [4], 93% (active). The figures for the inhibition in assay [2] and in assay [3] were 9% and 0%, respectively. Also, the result in assay [5], in assay [6], in assay [7] and in assay [8] was inactive.
For `O=C1C2=C(Nc3ccccc3SC2c2ccccc2)c2ccccc21` (centres undefined), the values for the growth inhibition in assay [1] and in assay [4] were 94% (active) and 86% (active), respectively. Besides, the inhibition in assay [2] was 5%; in assay [3] it was -7%. Also, the result in assay [5], in assay [6], in assay [7] and in assay [8] was inactive.
With `COc1ccc2[nH]cc(C3CCN(CCCCNC(=O)c4ccc(NC(=O)c5ccc(Cl)cc5)cc4)CC3)c2c1`, the values for the growth inhibition in assay [1] and in assay [4] were 16% and 98% (active), respectively. For the same compound, the inhibition in assay [2] was 17%; in assay [3], 3%. The outcome in assay [5], in assay [6], in assay [7] and in assay [8] was inactive.
For `C=CCc1ccc(C2CCN(CCCCNC(=O)c3ccc(NC(=O)c4ccc(Cl)cc4)cc3)CC2)cc1`, the growth inhibition is 97% (active) in assay [1] and 101% (active) in assay [4]. Moreover, the inhibition in assay [2] was 27%; in assay [3] it was -5%. Besides, the outcome in assay [5], in assay [6], in assay [7] and in assay [8] was inactive.
For `O=c1cc(NCCCNCc2csc(Br)c2Sc2ccc(Cl)cc2)[nH]c2ccccc12`, the growth inhibition in assay [1] was 83% (active); in assay [4] it was 95% (active). For the same compound, the inhibition was 5% in assay [2] and 7% in assay [3]. Besides, the outcome in assay [5], in assay [6], in assay [7] and in assay [8] was inactive.
Turning to `O=C(Nc1cccc(CN2CCCN(Cc3cccc(O)c3)CC2)c1)c1ccc(-c2ccccc2)cc1`, the growth inhibition in assay [1] is 66% (active); in assay [4], 101% (active). For the same compound, the inhibition in assay [2] is 28%; in assay [3], 3%. In addition, the outcome in assay [5], in assay [6], in assay [7] and in assay [8] was inactive.
Take `O=C(Nc1ccc(Cn2ncc(N3CCCNCC3)c(Cl)c2=O)cc1)Nc1cccc(C(F)(F)F)c1`: the growth inhibition in assay [1] was 30%; in assay [4], 101% (active). Moreover, the figures for the inhibition in assay [2] and in assay [3] were 20% and 0%, respectively. Besides, the outcome in assay [5], in assay [6], in assay [7] and in assay [8] was inactive.
In the case of `O=C(Nc1ccc2c(c1)CCC2)c1ccc(CN2CCCN(Cc3cccc(O)c3)CC2)cc1`, the values for the growth inhibition in assay [1] and in assay [4] were 46% and 88% (active), respectively. Besides, the inhibition is 45% in assay [2] and -1% in assay [3]. For the same compound, the result in assay [5], in assay [6], in assay [7] and in assay [8] was inactive.
With `NCc1ccc(CNCc2cccc(-c3cccc(-c4nc5ccccc5[nH]4)c3)c2)cc1`, the growth inhibition in assay [1] was 11%; in assay [4], 101% (active). Moreover, the inhibition in assay [2] is 7%; in assay [3], -7%. The outcome in assay [5], in assay [6], in assay [7] and in assay [8] was inactive.
